Assay outcomes deposited in PubChem by Johns Hopkins Ion Channel Center.
This is a sample that favours compounds with a hit; in the whole collection about 1.6% have one here.
KCNQ2 enhance – KCNQ2 (rat) channel potentiation; CHO-K1 KCNQ2, FluxOR thallium flux fluorescence; hits give high values; B-score at 10 µM; hit rate 0.54% among 310,000;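 active = fluorescence ratio B-score at least 3 SD of library B-scores, with initial fluorescence B-score within 3 of them, cut at about 5.3 in these data; same plate scores as AID 2156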;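 note: B-score of peak minus minimum over baseline fluorescence ratio after K+ and Tl+ stimulus; positive B-score means potentiation of KCNQ2 with more thallium influx and brighter signal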
Target sequence (O88943 whole entry, looked up): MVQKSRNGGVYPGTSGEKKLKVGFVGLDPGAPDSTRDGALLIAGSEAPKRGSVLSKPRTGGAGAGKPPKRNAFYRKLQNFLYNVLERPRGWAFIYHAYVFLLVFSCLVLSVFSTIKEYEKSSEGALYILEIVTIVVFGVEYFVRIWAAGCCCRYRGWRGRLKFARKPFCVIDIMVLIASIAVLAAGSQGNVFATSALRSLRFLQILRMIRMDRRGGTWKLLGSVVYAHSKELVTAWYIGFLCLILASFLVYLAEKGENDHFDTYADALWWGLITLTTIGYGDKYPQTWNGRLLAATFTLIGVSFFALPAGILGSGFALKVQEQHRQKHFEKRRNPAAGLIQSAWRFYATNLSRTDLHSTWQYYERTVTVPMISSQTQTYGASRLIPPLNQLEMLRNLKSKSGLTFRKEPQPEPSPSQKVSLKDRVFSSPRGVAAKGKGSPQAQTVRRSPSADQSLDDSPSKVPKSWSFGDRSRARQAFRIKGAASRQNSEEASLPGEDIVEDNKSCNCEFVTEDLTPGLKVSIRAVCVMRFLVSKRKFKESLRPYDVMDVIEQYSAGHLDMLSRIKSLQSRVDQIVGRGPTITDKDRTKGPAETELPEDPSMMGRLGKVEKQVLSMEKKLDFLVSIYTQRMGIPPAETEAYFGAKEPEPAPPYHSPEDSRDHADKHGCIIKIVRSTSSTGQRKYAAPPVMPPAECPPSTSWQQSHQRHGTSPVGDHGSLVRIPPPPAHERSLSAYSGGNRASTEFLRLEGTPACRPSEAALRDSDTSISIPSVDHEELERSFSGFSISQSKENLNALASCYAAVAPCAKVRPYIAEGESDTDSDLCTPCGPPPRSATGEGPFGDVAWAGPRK
KCNQ2 inh – inhibitors of rat KCNQ2 potassium channel; CHO-K1 KCNQ2, FluxOR thallium flux, 20 min; hits give low values; B-score at 10 µM; hit rate 1.1% among 310,000;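 active = fluorescence ratio B-score at most minus 3 library SDs, with starting brightness B-score within 2 library SDs, cut at about -5.5 in these data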
Kir21 conf inh – confirmation of mouse Kir2.1 potassium channel inhibitors | Kir2.1-expressing cells, FluxOR thallium flux fluorescence; hits give low values | AID 2032 | Tl flux remaining, % of negative control (hits give low values), % at 10 µM | hit rate 41% among 2,300 | shares compounds with KCNQ2 enhance;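 active = Primary-screen hit whose thallium flux fell at least 3 control SD below untreated wells in both duplicates, with normal baseline fluorescence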
HEK293 Tl flux – counter-screen for Kir2.1 inhibitors: effect in parental HEK293 cells | FluxOR signal as % of negative control (100 = no effect), % at 10 µM | shares compounds with KCNQ2 enhance | FluxOR thallium flux fluorescence; 0% = unstimulated blank wells | hit rate 19% among 2,300;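 active = dye signal at least 3 control SD above or below untreated wells in both duplicates, raw fluorescence within 3, either direction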;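 note: percent is based on the flux ratio of peak minus minimum fluorescence over baseline F0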
CHO-K1 ctr – counter-screen for KCNQ2 potentiators: effect in parental CHO-K1 cells. activity increase over 3SD of controls, % at 10 µM. shares compounds with KCNQ2 enhance. FluxOR thallium flux fluorescence; zero = vehicle mean+3SD, 100% = vehicle-minus-blank window. hit rate 43% among 1,200;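 active = signal rise of at least 3 SD above the untreated control mean, in both duplicate wells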;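 note: counter screen of KCNQ2 potentiator hits so any rise reflects channel-independent effects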
KCNQ1 pot spec – selectivity of KCNQ2 potentiators: effect on human KCNQ1. shares compounds with KCNQ2 enhance. CHO KCNQ1 stable, FluxOR thallium flux fluorescence; beyond 3SD, as % of vehicle-control signal. activation over 3SD threshold, % at 10 µM. hit rate 28% among 1,200. AID 2283;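 active = fluorescence ratio rise of at least 3 SD of vehicle wells above their mean, in both replicate wells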
KCNQ2 pot confirm – rat KCNQ2 channel potentiator confirmation. shares compounds with KCNQ2 enhance. CHO-KCNQ2 cells, FluxOR thallium flux fluorescence. potentiation, less the hit threshold, % at 10 µM. hit rate 68% among 1,200. AID 2287;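 active = fluorescence ratio rising 3 SD or more over the vehicle control mean in both replicates, plus primary screen hit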;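 note: peak minus minimum thallium fluorescence divided by baseline after K/Tl stimulus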
Kir21 spec – tests whether KCNQ2 potentiators also affect mouse Kir2.1; shares compounds with KCNQ2 enhance; HEK293 Kir2.1, FluxOR thallium flux fluorescence; activity over 3SD threshold, % at 10 µM; hit rate 2% among 1,200; AID 2345;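 active = fluorescence ratio rise of at least 3 SD above the vehicle-control mean, seen in both replicates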
KCNQ2 W236L pot – KCNQ2 potentiators acting on retigabine-insensitive rat KCNQ2 W236L mutant | shares compounds with KCNQ2 enhance | CHO KCNQ2-W236L, automated patch clamp current | current increase over 3SD of negative controls (%), hits give high values, % at 25 µM | hit rate 10% among 940;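 active = current increase at least 3 SD of the untreated controls above them in both duplicate recordings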
Hits are given with their value; 0 = inactive; - = no result given.

SMILES	KCNQ2 enhance	KCNQ2 inh	Kir21 conf inh	HEK293 Tl flux	others
[O-]/C(=C(\C(=S)Nc1ccc(SC(F)F)cc1)[n+]1cccc(CO)c1)c1ccc(Cl)s1	-	0	-	-
Oc1ccc(Nc2nc(NCC3CCCO3)c3ccccc3n2)cc1 (stereo not given)	-	0	0	0
CN(C)c1ccc(C(C#N)c2ccccc2)nn1 (stereo not given)	-	0	-	-
CN(C)c1ccc(C(C(=O)NC2CCCC2)N(C(=O)c2csnn2)C2CC2)cc1 (stereo not given)	-	0	-	-
O=C(Nc1ccc2c(c1)CCC2)c1cc(S(=O)(=O)N2CCN(c3ccccc3)CC2)ccc1Cl	-	0	-	-
Cn1nc(C(F)(F)F)c2cc(NC(=O)OCc3ccc(F)cc3)sc21	0	0	-	-
COc1ccc(C(=O)Nc2cc(OC)ccc2OC)cc1	0	0	-	-
CN(C(=O)c1cccc(COc2ccc(Cl)cc2Cl)c1)c1ccccc1	-	0	0	0
Oc1ccccc1N=Nc1ccccc1O	7.9	0	0	0	CHO-K1 ctr=0;KCNQ1 pot spec=0;KCNQ2 pot confirm=0;Kir21 spec=0
CS(=O)(=O)Oc1ccc(/C=N/NC(=O)c2ccncc2)cc1	0	0	-	-
CCOc1ccc(NC(=O)CSc2nnnn2C2CCCC2)cc1	0	0	-	-
CCN(CC)CCNc1ncnc2c1[nH]c1ccc(OC)cc12	0	0	-	-
CCCCCCCn1c(NC(=O)CC)nc2ccccc21	10.4	0	0	0	CHO-K1 ctr=0;KCNQ1 pot spec=0;KCNQ2 pot confirm=61.0;Kir21 spec=0;KCNQ2 W236L pot=0
Clc1ccccc1N1CCN(Cc2c[nH]c3ccccc23)CC1	-	0	-	-
COc1cccc(CNCCc2c[nH]c3ccccc23)c1OCc1ccc(F)cc1	0	-8	0	0
CC1Sc2ccc(S(=O)(=O)N3CCC(C(=O)NCc4ccccc4)CC3)cc2NC1=O (stereo not given)	0	0	-	-
CCN(CC)S(=O)(=O)c1cccc(N=Nc2c(O)c3ccccc3oc2=O)c1	-	0	-	-
Cc1ccc(SCc2c(-c3ccccc3)nn(C)c2Cl)cc1	-	0	-	-
N=C1SC(c2ccccc2)C(=O)N1c1ncc(Cc2ccccc2Cl)s1 (stereo not given)	0	0	-	-
O=C(NC1CCN(Cc2ccccc2)CC1)c1ccccc1OCc1ccccc1Cl	-	0	73%	0
O=C(CC1CCCC1)Nc1ccc2c(c1)CCC2	26	0	0	0	CHO-K1 ctr=0;KCNQ1 pot spec=0;KCNQ2 pot confirm=80;Kir21 spec=0;KCNQ2 W236L pot=0
Cc1occc1C(=O)NNC(=S)NC(=O)COc1ccc(Cl)cc1Cl	9.5	0	0	149%	CHO-K1 ctr=0;KCNQ1 pot spec=93;KCNQ2 pot confirm=6.5;Kir21 spec=0;KCNQ2 W236L pot=0
COc1ccc(OC)c(NC(=O)C2CCCC2)c1	0	0	-	-
CC(C)N(C(=O)CN1C(=O)NC(c2ccccc2)(c2ccccc2)C1=O)C(C)C	-	0	-	-
COc1cc(/C=C/c2ccc3cccc(O)c3n2)ccc1O	16.7	0	0	141.5%	CHO-K1 ctr=7.5;KCNQ1 pot spec=35.1;KCNQ2 pot confirm=12.3;Kir21 spec=0;KCNQ2 W236L pot=0
SMILES	KCNQ2 enhance	KCNQ2 inh	Kir21 conf inh	HEK293 Tl flux	others
CSCCC(NC(=O)c1ccc(Cl)cc1)C(=O)OCC(=O)N1CCCC1=O (stereo not given)	8.8	0	0	0	CHO-K1 ctr=0;KCNQ1 pot spec=0;KCNQ2 pot confirm=18;Kir21 spec=0;KCNQ2 W236L pot=26%
O=C(/C=C/c1ccccc1Cl)c1ccccc(=O)c1O	8.4	0	0	153%	CHO-K1 ctr=0;KCNQ1 pot spec=4.1;KCNQ2 pot confirm=0;Kir21 spec=0
Cc1cc(C)c(S(=O)(=O)N2CCCCC2CCNC(=O)C(=O)NCc2cccnc2)c(C)c1 (stereo not given)	-	0	-	-
N#Cc1cccc(NCC(=O)Nc2ccc3c(c2)OCCO3)c1	0	0	-	-
Nc1c2c(nc3sc4c(c13)CCCCC4)CCCCC2	-	0	-	-
CC(C)(C)c1ccc(C(=O)N2CCC(C(=O)c3ccccc3)CC2)cc1	-	0	-	-
FC(F)(F)c1cnc(Oc2ccc(-c3nnco3)cc2)c(Cl)c1	-	0	-	-
CCOc1cc(/C=N/O)ccc1OS(=O)(=O)c1ccc(C)cc1	0	0	48.5%	0
O=[N+]([O-])c1ccc(Nc2nccc(Cl)n2)cc1	0	0	-	-
CN(c1ccccc1C(=O)Nc1cccc([N+](=O)[O-])c1)S(=O)(=O)c1ccccc1	-	0	-	-
O=C(Nc1ccc(F)cc1)c1cccnn1	0	0	-	-
Fc1ccc(-c2csc(NC(=S)Nc3ccccc3)n2)cc1	8.8	0	0	0	CHO-K1 ctr=26;KCNQ1 pot spec=0;KCNQ2 pot confirm=0;Kir21 spec=0;KCNQ2 W236L pot=0
NC(=O)c1cccnc1Oc1ccc(Cl)cc1	-	0	-	-
C=CCNC(=S)Nc1sc2c(c1C(=O)OCC)CC(C(C)C)OC2 (stereo not given)	8.8	0	0	197%	CHO-K1 ctr=22;KCNQ1 pot spec=84;KCNQ2 pot confirm=14;Kir21 spec=0;KCNQ2 W236L pot=0
CC(C)c1ccc2nc(NC(=O)C3CC3)sc2c1	5.6	0	0	68%	CHO-K1 ctr=21;KCNQ1 pot spec=0;KCNQ2 pot confirm=28;Kir21 spec=0;KCNQ2 W236L pot=27%
O=C(Cc1ccccc1)NNC(=O)Cc1ccccc1	-	0	-	-
Cc1cc(=O)oc2c3c(cc(OCC(=O)NC(Cc4ccc(Cl)cc4)C(=O)O)c12)OC(C)(C)CC3 (stereo not given)	0	0	-	-
Cc1ccc(CNC(=O)CCS(=O)(=O)c2ccc(Cl)cc2)cc1	-	0	-	-
CCS(=O)(=O)c1ccc(O)c(NC(=O)CC2(CC(=O)O)CCCC2)c1	-	0	-	-
CN(CC(=O)Nc1cccc(F)c1)C(=O)c1cccc(S(=O)(=O)N2CC3(C)CC2CC(C)(C)C3)c1 (stereo not given)	9.15	0	0	0	CHO-K1 ctr=92.5;KCNQ1 pot spec=16.5;KCNQ2 pot confirm=1.7;Kir21 spec=0;KCNQ2 W236L pot=0
CSc1ncccc1C(=O)NCCc1ccc(S(N)(=O)=O)cc1	-	0	-	-
CCOC(=O)C1CCN(C(=O)Cn2c(=O)c3cccn3c3cccnc32)CC1	0	0	-	-
CCCCCCCCCC[n+]1cccc2c3ccccc3ccc21	-	0	7.5%	0
COC(=O)CSc1nc2c(c(-c3ccco3)c1C#N)CCCC2	11.3	0	0	0	CHO-K1 ctr=7.8;KCNQ1 pot spec=0;KCNQ2 pot confirm=27.8;Kir21 spec=0;KCNQ2 W236L pot=0
BrC(=C\c1ccccc1)/C=N/Nc1nc(N2CCOCC2)nc(N2CCOCC2)n1	0	0	-	-
CCNc1c(NS(=O)(=O)c2ccc(Cl)s2)c(=O)oc2ccccc12	-	0	-	-
Cc1cccnc1NC(=O)CCCNC(=O)c1ccc(Cl)cc1	0	0	-	-
CN(Cc1ccc(F)cc1)C(=O)C(Cc1ccccc1)NC(=O)c1ccccc1 (stereo not given)	-	0	-	-
CC12CCC(c3c(C(=O)O)nn(-c4ccccc4)c31)C2(C)C (stereo not given)	0	0	-	-
CNS(=O)(=O)c1cccc(C(=O)NNC(=O)c2ccc(COc3ccccc3)cc2)c1	-	0	-	-
